# PubChem BioAssay (NCATS)
# Records with an inconclusive call do not appear. The source made the active and inactive calls. The call rests on the fitted dose curve; in most records, active means well fitted cell-killing curve with a large enough effect; inconclusive means small, poorly fitted or top-dose-only effect, or effect the other way; inactive means no such curve, though single readings can be large or run the other way.
# Experiment: Quantitative High-Throughput drug screen in 47 multiple myeloma cell lines against the NCATS MIPE library collection: Karpas620_DSMZ cell viability assay (AID 1918959);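 on viability (% of DMSO): 100% = DMSO-only wells and 0% = cell-free media-only wells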
# Details: Karpas620 myeloma viability, CellTiter-Glo ATP luminescence, 48 h; series mostly up to 45.8 µM; viability (% of DMSO): at the top concentration
# Summary of the method: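 Viability readout: CellTiter-Glo luminescence following 5 min room-temperature incubation with reagent. Prior exposure: 48 h, 37C, humidified 5% CO2, 500 cells per well.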
# Further: nearly all actives have a fitted effect of over 30% in size.
# Potency means the concentration at half of the fitted maximal effect.
SMILES,viability (% of DMSO),Potency
COc1cc2nccc(Oc3ccc(NC(=O)Nc4ccc(F)cc4F)c(F)c3)c2cc1OC,104% (inactive),
Nc1nc(Cl)nc2c1ncn2[C@@H]1O[C@H](CO)[C@@H](O)[C@H]1F,,0.469 µM (active)
CC1C(=O)OC2C(O)C34C5CC(C(C)(C)C)C36C(OC(=O)C6O)OC4(C(=O)O5)C12O (stereo unspecified),126% (inactive),
O=C(Nc1cccc(C(F)(F)F)c1)Nc1cc(S(=O)(=O)NC2CC2)ccc1-c1ccsc1,97.1% (inactive),
O=C(O)c1ccc(O)c2ncc(N3CCOCC3)cc12,,18.7 µM (active)
CN[C@@H]1CN(c2ccc3c(=O)c(C(=O)O)cn(-c4nccs4)c3n2)C[C@@H]1OC,113% [at 23.2 µM] (inactive),
OC[C@H]1O[C@@H](OCCc2ccc(O)cc2)[C@H](O)[C@@H](O)[C@H]1O,95.3% (inactive),
Oc1cc(O)cc(C=Cc2ccc(O)c(O)c2)c1,,5.26 µM (active)
Cc1c(-c2cccc3c(CCCOc4cccc5ccccc45)c(C(=O)O)n(Cc4cccnc4)c23)c(COc2ccc(N3CCN([S+](=O)([O-])N(C)C)CC3)cc2)nn1C,100% (inactive),
NS(=O)(=O)c1cc(Cl)c(Cl)c(S(N)(=O)=O)c1,130% (inactive),
COc1cc2ncn(-c3cc(OCc4ccccc4S(C)(=O)=O)c(C#N)s3)c2cc1OC,97.2% (inactive),
Cc1cccc2c1CC[C@H](CN1CCC(c3c(Cl)cccc3Cl)CC1)C[C@@H]2O,,11.8 µM (active)
CC[C@H](C)C(=O)O[C@H]1C[C@H](O)C=C2C=C[C@H](C)[C@H](CC[C@@H](O)C[C@@H](O)CC(=O)O)[C@H]21,110% (inactive),
CC(C)[C@H](O)C(=O)N[C@@H](C)C(=O)N[C@@H]1C(=O)N(C)CCc2ccccc21,97.5% (inactive),
CN[C@H]1[C@@H](O[C@@H]2[C@H](O[C@@H]3[C@@H](O)[C@@H](O)[C@@H](N=C(N)N)[C@@H](O)[C@@H]3N=C(N)N)O[C@H](C)[C@@]2(O)C=O)O[C@@H](CO)[C@@H](O)[C@H]1O,120% [at 15.3 µM] (inactive),
Fc1ccc(CNc2ncnc3ccc(F)cc23)cc1,,5.9 µM (active)
COc1ccc(CCN(C)CCCOc2ccc(S(=O)(=O)c3[nH]c4ccccc4c3C(C)C)cc2)cc1OC,125% (inactive),
Cc1cc(NC(=O)Nc2ccc(N(C)C)cc2)c2cc(F)cc(F)c2n1,130% (inactive),
CC(NCCc1ccc(O)cc1)C(O)c1ccc(O)cc1 (stereo unspecified),118% (inactive),
Cc1ccccc1-n1c(Cn2nc(-c3cccc(O)c3)c3c(N)ncnc32)nc2cccc(C)c2c1=O,,0.833 µM (active)
OC[C@H]1O[C@@H](Oc2ccc(O)cc2)[C@H](O)[C@@H](O)[C@H]1O,103% (inactive),
C=CCc1cccc(C=NNC(=O)CN2CCN(Cc3ccccc3)CC2)c1O,,9.35 µM (active)
CCCCC[C@H](O)C=C[C@H]1[C@H](O)CC(=O)[C@H]1CC=CCCCC(=O)O,132% (inactive),
Cc1cnc(-c2cc(N3CCN(C(=O)CCS(C)(=O)=O)CC3)ncc2Cl)c(C)c1,88.2% (inactive),
C[C@@H](NC(=O)c1ncnc(N)c1Cl)c1ncc(C(=O)Nc2cc(C(F)(F)F)c(Cl)cn2)s1,,26.4 µM (active)
CCCCc1ccc(NS(=O)(=O)c2ccc(C)c(C(=O)N3CCN(c4cccc(C)c4C)CC3)c2)cc1,103% (inactive),
CNc1nc(Nc2ccc(C(=O)N3CCOCC3)cc2OC)ncc1Cl,87.6% (inactive),
O=C(c1ccc(C(=O)N2CCC(N3CCCC3)CC2)c(Nc2ccccc2)c1)N1CCC(N2CCCC2)CC1,131% (inactive),
COc1ccc(-c2ccc3ncc4c(c3c2)n(-c2ccc(N3CCNCC3)c(C(F)(F)F)c2)c(=O)n4C)cn1,,0.0833 µM (active)
CC(C)C[C@@H](C(=O)N[C@H](C(=O)OC1CCCC1)c1ccccc1)[C@H](O)C(=O)NO,,5.26 µM (active)

# Experiment: Quantitative High-Throughput drug screen in 47 multiple myeloma cell lines against the NCATS MIPE library collection: KMM1_JCRB cell viability assay (AID 1918960)
# Details: KMM1 myeloma viability, CellTiter-Glo ATP luminescence, 48 h; series mostly up to 45.8 µM; viability (% of DMSO): at the top concentration
# Summary of the method: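 Myeloma cells, 500 per well, were exposed to MIPE 4.0 drugs by pin transfer for 48 h at 37 °C, 5% CO2. Viability was read as ATP luminescence with CellTiter-Glo, normalised to DMSO-only (100%) and medium-only (0%) wells.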
SMILES,viability (% of DMSO),Potency
COc1cc2nccc(Oc3ccc(NC(=O)Nc4ccc(F)cc4F)c(F)c3)c2cc1OC,90.6% (inactive),
O=C(Nc1cccc(C(F)(F)F)c1)Nc1cc(S(=O)(=O)NC2CC2)ccc1-c1ccsc1,121% (inactive),
CN(C)c1ccc(-c2nc3ncc(Cl)c(N4CCN(CC(=O)Nc5nccs5)CC4)c3[nH]2)cc1,118% (inactive),
OC[C@H]1O[C@@H](OCCc2ccc(O)cc2)[C@H](O)[C@@H](O)[C@H]1O,98.2% (inactive),
Oc1cc(O)cc(C=Cc2ccc(O)c(O)c2)c1,,13.2 µM (active)
COc1cc(N2CCN(C)CC2)ccc1Nc1nc(N)c(C(=O)c2c(Cl)cccc2Cl)s1,,18.7 µM (active)
Cc1c(-c2cccc3c(CCCOc4cccc5ccccc45)c(C(=O)O)n(Cc4cccnc4)c23)c(COc2ccc(N3CCN([S+](=O)([O-])N(C)C)CC3)cc2)nn1C,91.6% (inactive),
CC(=O)OCC(=O)[C@@]1(O)CC[C@H]2[C@@H]3CCC4=CC(=O)C=C[C@]4(C)[C@@H]3[C@@H](O)C[C@@]21C,96.4% (inactive),
CC[C@H](C)C(=O)O[C@H]1C[C@H](O)C=C2C=C[C@H](C)[C@H](CC[C@@H](O)C[C@@H](O)CC(=O)O)[C@H]21,90.4% (inactive),
CC(C)[C@H](O)C(=O)N[C@@H](C)C(=O)N[C@@H]1C(=O)N(C)CCc2ccccc21,88.1% (inactive),
CN[C@H]1[C@@H](O[C@@H]2[C@H](O[C@@H]3[C@@H](O)[C@@H](O)[C@@H](N=C(N)N)[C@@H](O)[C@@H]3N=C(N)N)O[C@H](C)[C@@]2(O)C=O)O[C@@H](CO)[C@@H](O)[C@H]1O,112% [at 15.3 µM] (inactive),
Fc1ccc(CNc2ncnc3ccc(F)cc23)cc1,,4.18 µM (active)
COc1ccc(CCN(C)CCCOc2ccc(S(=O)(=O)c3[nH]c4ccccc4c3C(C)C)cc2)cc1OC,114% (inactive),
Cc1cc(NC(=O)Nc2ccc(N(C)C)cc2)c2cc(F)cc(F)c2n1,135% (inactive),
CC(NCCc1ccc(O)cc1)C(O)c1ccc(O)cc1 (stereo unspecified),,0.132 µM (active)
Cc1ccccc1-n1c(Cn2nc(-c3cccc(O)c3)c3c(N)ncnc32)nc2cccc(C)c2c1=O,,0.935 µM (active)
OC[C@H]1O[C@@H](Oc2ccc(O)cc2)[C@H](O)[C@@H](O)[C@H]1O,90.9% (inactive),
C=CCc1cccc(C=NNC(=O)CN2CCN(Cc3ccccc3)CC2)c1O,,5.26 µM (active)
CCCCc1ccc(NS(=O)(=O)c2ccc(C)c(C(=O)N3CCN(c4cccc(C)c4C)CC3)c2)cc1,115% (inactive),
CNc1nc(Nc2ccc(C(=O)N3CCOCC3)cc2OC)ncc1Cl,102% (inactive),
O=C(c1ccc(C(=O)N2CCC(N3CCCC3)CC2)c(Nc2ccccc2)c1)N1CCC(N2CCCC2)CC1,121% (inactive),
